# Compound activity from PubChem.
# Most compounds without a hit are left out; they make up all but 5.4% or so of the library.
# aDG glyco up: activators of alpha-DG glycosylation, primary screen, uHTS, Pro5-aDG cells, AlphaScreen; AID 624168, 2012; alpha-DG glycosylation AlphaScreen (IIH6); 0% Pro5, 100% B10-LARGE cell signal; activation, % at 10 µM; 360,000 compounds, 0.22% hits;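 active means activation of at least 8% versus controls, or a plate z-score of at least 8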;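 further: Pro5 are CHO cells carrying HIG-tagged alpha-DG that lacks glycosylation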
# PHOSPHO1 inh: PubChem AID 1565; Phosphoethanolamine/phosphocholine phosphatase (Homo sapiens), Q8TCT1; recombinant PHOSPHO1, absorbance phosphatase assay; inhibition, % at 13.3 µM; 290,000 compounds, 1.1% hits; in the data active means inhibition above about 60%
# Target sequence (Q8TCT1 whole entry, looked up): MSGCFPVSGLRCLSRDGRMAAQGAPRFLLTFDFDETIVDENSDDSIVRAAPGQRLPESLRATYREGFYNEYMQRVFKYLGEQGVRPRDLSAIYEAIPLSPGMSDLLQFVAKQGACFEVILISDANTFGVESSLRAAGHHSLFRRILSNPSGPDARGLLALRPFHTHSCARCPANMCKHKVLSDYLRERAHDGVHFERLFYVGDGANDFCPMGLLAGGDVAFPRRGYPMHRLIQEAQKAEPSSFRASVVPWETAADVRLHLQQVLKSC
# APOBEC3G inh: APOBEC3G DNA deaminase inhibitors, primary screen, biochemical, fluorescence, single-stranded DNA substrate, uHTS | AID 493012, 2011 | 330,000 compounds, 0.28% hits | inhibition, % at 20 µM | DNA dC->dU-editing enzyme APOBEC-3G (Homo sapiens), Q9HC16 | recombinant A3G, ssDNA deamination FAM/TAMRA fluorescence;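 active means inhibition of at least 40% at 20 µM, with no more than 30% in the related APOBEC3A deaminase screen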;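 further: plate controls were DMSO wells with A3G for no effect and wells lacking A3G enzyme for full effect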
# ALR inh: inhibitors of human ALR sulfhydryl oxidase, primary screen, biochemical, H2O2 detection, HRP-luminol luminescence, single point; inhibition, % (test concentration not listed); purified ALR, DTT oxidation; 290,000 compounds, 3.8% hits;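 active means mean replicate inhibition above about 79%, with every replicate also reaching it, limit read from the data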
# rCAG binder: binders of r(CAG) RNA repeats, primary screen, biochemical, fluorescence | r(CAG) RNA repeat, TO-PRO-1 dye displacement fluorescence | inhibition, % at 3 µM | 370,000 compounds, 1.3% hits | AID 651821, 2012;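 active means inhibition above the plate cutoff, the mean of all test compounds on that plate plus 3 SD, cut at about 35% in these data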;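 further: 0% = DMSO alone and 100% = 100 µM mitoxantrone as full dye displacement; higher means more dye released from RNA so lower well fluorescence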
# A3A deaminase: APOBEC3A ssDNA deaminase inhibitors, primary screen, selectivity assay for APOBEC3G inhibitor project, biochemical, FAM/TAMRA oligo cleavage fluorescence | DNA dC->dU-editing enzyme APOBEC-3A (Homo sapiens), P31941 | 330,000 compounds, 0.41% hits | recombinant A3A, FAM/TAMRA ssDNA deamination fluorescence | AID 493011, 2011 | inhibition, % at 20 µM;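 active means at least 40% inhibition at 20 µM here, with at most 30% in a related deaminase screen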;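 further: plate controls were A3A with DMSO for no effect and wells lacking A3A enzyme for full effect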
# Target sequence (P31941 whole entry, looked up): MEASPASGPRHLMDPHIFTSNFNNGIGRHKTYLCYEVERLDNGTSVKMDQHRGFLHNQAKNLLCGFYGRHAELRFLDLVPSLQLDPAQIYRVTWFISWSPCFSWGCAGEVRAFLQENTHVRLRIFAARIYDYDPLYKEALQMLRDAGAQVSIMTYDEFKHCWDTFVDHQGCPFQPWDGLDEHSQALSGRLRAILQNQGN
# Numbers without * were called inactive; · = no result given.
SMILES,aDG glyco up,PHOSPHO1 inh,APOBEC3G inh,ALR inh,rCAG binder,A3A deaminase
FC(F)(F)Oc1cccc(Cn2ccc3ccc(-c4ccc5ccn(Cc6cccc(OC(F)(F)F)c6)c5c4)cc32)c1,·,·,·,·,20,·
COC(=O)c1ccc(CSCC(=O)Nc2ccccc2)cc1,2,32,-14,92*,-6,-3
CCCCCCOc1ccc(/C=N/NC(=O)C2CC2)cc1,0,27,-3,-12,-2,-1
O=C(NNC(=O)c1ccc([N+](=O)[O-])cc1)c1ccc(Br)cc1,0,28,-5,8,5,-4
CC(C)C[C@H](NC(=O)C1CC(=O)N(c2ccc3c(c2)OCO3)C1)C(=O)NC1CCCC1 (some centres not stated),0,70*,-5,-7,-6,-1
c1ccc(-c2nc(CSc3nnc(-c4cccs4)o3)cs2)cc1,0,·,-3,98*,1,3
CN(C)/C=C(\C#N)C(=O)Nc1ccc(O)cc1F,0,23,-1,99*,-2,0
CCOC(=O)C1=CC[C@@H](c2ccccc2)C(C#N)(C#N)[C@H]1/C=C/c1ccccc1,·,·,·,·,6,·
CC(C)[C@H](NC(=O)c1cccs1)C(=O)N1CCC[C@H]1C(=O)NCc1ccccc1,·,·,·,·,2,·
CCOC(=O)c1c(/N=C/c2cc(C)ccc2O)sc2c1CCN(C)C2,0,17,-9,98*,-1,-2
Cc1nc(NC(=O)c2c(-c3ccccc3)noc2C)sc1C(=O)N(C)C,0,12,-3,-4,-2,-3
O=C(O)CCC(=O)Nc1ccc(N2CCCCC2)c(C(=O)O)c1,0,-19,-5,-7,2,-3
O=C(OCn1ncc(Cl)c(Cl)c1=O)c1cccc(C(F)(F)F)c1,-1,-14,-7,97*,·,0
Cc1ccc([N+](=O)[O-])cc1S(=O)(=O)Nc1ccc(OCC(=O)N2CCOCC2)cc1,0,3,0,-3,3,5
CC(C)c1ccc(NC(=O)CSc2nc(=O)n(CCCN3CCOCC3)c3c2CCC3)cc1,0,·,-3,98*,-4,0
COc1ccc(N2CCN(CCNC(=O)CCS(=O)(=O)c3cccc4nsnc34)CC2)cc1,·,-18,0,94*,·,2
O=[N+]([O-])c1ccc([N+](=O)[O-])c(Nc2ccc(N3CCOCC3)cc2)c1,0,47,0,98*,0,-4
Cc1ccc(C(=O)N/C(=C\c2ccc(-c3ccccc3[N+](=O)[O-])o2)C(=O)NCCN(C)C)cc1,1.9*,5,-4,-21,3,-7
O=C(COCc1ccccc1)N1CCC(Oc2cccnc2)CC1,·,·,·,·,1,·
COc1ccc(OC)c(/C=N/Nc2nncn2/N=C/c2cc(OC)ccc2OC)c1,0,-6,-4,-3,-2,4
C=CCn1c(C(C)NC(=O)c2cccc(C)c2)n[nH]c1=S (configuration not stated),0,-34,11,93*,2,-2
O=C(CN1CC[n+]2c(-c3cccs3)csc21)c1ccc(Br)cc1,0,-2,-5,98*,7,0
NN1C(=O)/C(=C2/Sc3ccccc3N2CCCS(=O)(=O)O)SC1=S,0,·,4,-9,7,9
COc1cc(/C=N\NC(=O)c2c(C)nc3cc(C)ccn23)ccc1O,0,23,-7,97*,-4,-2
COC(=O)c1ccc(-n2c(C)cc(C(=O)CSc3cccc[n+]3[O-])c2C)cc1,0,36,-7,1,-4,-7
SMILES,aDG glyco up,PHOSPHO1 inh,APOBEC3G inh,ALR inh,rCAG binder,A3A deaminase
COc1ccc(Cn2ccc3ccc(-c4ccc5ccn(Cc6ccc(F)cc6)c5c4)cc32)cc1,·,·,·,·,14,·
S=c1[nH]nc(-c2n[nH]c3c2CCC3)n1N=Cc1c2ccccc2cc2ccccc12,·,·,·,·,26,·
O=C(Nc1cccc(Cl)c1Cl)c1cc(S(=O)(=O)NCCc2ccccc2)ccc1F,0,10,-9,3,7,-2
Cc1ccccc1Nc1nnc(SCC(=O)NCc2ccco2)s1,0,87*,2,1,7,7
O=C(NC(Cc1c[nH]c2ccccc12)C(=O)O)c1ccccc1 (configuration not stated),0,22,-2,-11,1,1
O=S(=O)(/C=C/c1ccccc1)Nc1ccc(N2CCOCC2)cc1,3,-39,-5,95*,3,-2
CCC(c1ccc(OC)cc1)c1cn(C)c2ccccc12 (configuration not stated),·,·,·,·,-1,·
O=[N+]([O-])c1cc(/C=N/O)ccc1N1CCCC1,0,2,2,92*,4,4
Cc1ccc(NC(=O)Cn2c(C)cc(C)c(C#N)c2=O)c(Cl)c1,0,10,8,-6,2,12
O=C(O)[C@H]1CCCC[C@H]1C(=O)Nc1ccc(Nc2ccccc2)cc1,0,-14,-1,98*,9,-4
O=C(c1cc2ccccc2o1)N1CCN=C1SCc1cccnc1,1,24,0,99*,0,-2
CCc1cc(C(=O)N2CCOCC2)c(NC2=NS(=O)(=O)c3ccccc32)s1,0,84*,-4,-1,10,-3
CN1CCCc2cc(C=O)ccc21,0,-2,2,-29,3,5
O=C(NC1CCCC1)c1ccc2c(c1)N(Cc1ccccc1)CCS2,0,34,-13,17,0,-9
CC(=O)N(c1nc2ccccc2s1)N1C(=O)c2ccccc2C1=O,·,·,·,·,1,·
COc1cccc(-c2cnc3c(NC(C)=O)cc(-c4ccc(C(=O)N5CCOCC5)cc4)cn23)c1,0,·,·,·,6,·
Cc1ccc(C)c(OC2=NS(=O)(=O)c3ccccc32)c1,0,24,·,-3,1,·
CN1CCCCC(NC(=O)c2cccc([N+](=O)[O-])c2)C1=O (configuration not stated),·,·,·,·,2,·
C=CC[n+]1c(-c2ccc(OCC)cc2)csc1NNC(=O)Nc1ccccc1,2,61*,2,3,4,-7
C[C@@H]1O[C@@H](OC[C@@H]2O[C@H](Oc3c(-c4ccc(O)cc4)oc4cc(O)cc(O)c4c3=O)[C@@H](O)[C@H](O)[C@H]2O)[C@H](O)[C@H](O)[C@H]1O,0,·,-6,80*,-1,-3
CCCCOc1ccccc1C(=O)NNC(=S)NC(=O)c1ccccc1[N+](=O)[O-],0,30,-8,84*,31,-2
